Experimental data reported in PubChem BioAssay (NCATS).
Inconclusive results are not listed. Active and inactive are the calls of the source. Unless noted, calls come from the whole dose curve; as a rule, active = well fitted curve in the direction sought with a large enough effect; inconclusive = small, poorly fitted or top-dose-only effect, or another doubt; inactive = no such curve, though single readings can be large; an effect the other way counts as inactive or inconclusive.

Columns and labels:
[1] = MultiTox-Fluor Cytotoxicity Assay - LYMP1-001 - Live Cells (AID 947); note: potency is the fitted concentration of half-maximal effect
[2] = Cell Viability - LYMP1-002 - Assay at 16 hr (AID 948); note: potency is the fitted concentration of half-maximal effect
Procedure, shortened: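 LYMP1-002 human lymphoblastoid cells, 2500/well, were treated with compounds for 16 hr at 37 C in complete medium. Viability was read as intracellular ATP by CellTiter-Glo luminescence, and AC50 was derived from a Hill fit to concentration-response data.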

[3] = MultiTox-Fluor Cytotoxicity Assay - LYMP1-002 - Live Cells (AID 955);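 note: cells exposed to compound for 16 hours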; note: potency is the fitted concentration of half-maximal effect
Procedure, shortened: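 LYMP1-002 lymphoblastoid cells; 2500 cells/well; 16 hr compound exposure, 37 C; MultiTox-Fluor reagent 60 min RT; live-cell fluorescence Ex/Em=405/510; qHTS concentration-response, Hill-equation AC50; tetraoctylammonium bromide positive control.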

[4] = MultiTox-Fluor Cytotoxicity Assay - LYMP1-002 - Dead Cells (AID 960); note: nearly all actives have a fitted effect of over 60% in size; note: potency is the fitted concentration of half-maximal effect
Procedure, shortened: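 Readout: fluorescence at 485/520 from cell-impermeant bis-AAF-R110 cleaved by proteases leaking from damaged cells. LYMP1-002 lymphoblastoid line, 16 hr compound treatment at 37 C, concentration-response in qHTS format; Hill-equation AC50 values.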

[5] = MultiTox-Fluor Cytotoxicity Assay - LYMP1-003 - Live Cells (AID 962);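 note: cells exposed to compound for 16 hours at 37 °C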; note: potency is the fitted concentration of half-maximal effect
Procedure, shortened: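 Readout: live-cell fluorescence (Ex/Em=405/510) from GF-AFC cleavage after 60 min MultiTox-Fluor reagent at room temperature. Lymphoblastoid LYMP1-003 cells, 16 hr compound treatment, 37 C. Concentration-response fitted to standard Hill equation for AC50.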

[6] = Cell Viability - LYMP1-003 - Assay at 24 hr (AID 963); note: potency is the fitted concentration of half-maximal effect
Procedure, shortened: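 CellTiter-Glo luminescence (intracellular ATP) read after 24 hr, 37 C compound exposure of 2500 LYMP1-003 human lymphoblastoid cells/well in complete medium; qHTS concentration series; AC50 via standard Hill equation.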

[7] = Cell Viability - LYMP1-003 - Assay at 40 hr (AID 964); note: nearly all actives have a fitted effect of over 60% in size; note: potency is the fitted concentration of half-maximal effect
Procedure, shortened: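 LYMP1-003 lymphoblastoid cells, 2500/well; 5 hr preincubation, 40 hr compound exposure, 37 C; CellTiter-Glo 30 min RT; luminescence; Hill-fit AC50. Positive control tetraoctylammonium bromide.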

[8] = Cell Viability - LYMP2-003 (AID 965);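 note: cells exposed to compounds for 24 h before reading; nearly all actives have a fitted effect of over 50% in size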; note: potency is the fitted concentration of half-maximal effect
Procedure, shortened: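 Human lymphoblastoid LYMP2-003 cells, 2500/well, exposed to compounds for 24 h at 37 C in complete medium. Viability read as intracellular ATP by CellTiter-Glo luminescence; AC50 from Hill-equation fits of qHTS concentration-response data.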

[9] = Cell Viability - LYMP2-004 (AID 966); note: nearly all actives have a fitted effect of over 65% in size; note: potency is the fitted concentration of half-maximal effect
Procedure, shortened: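 Luminescent ATP read-out (CellTiter-Glo, 30 min RT) after 24 hr compound exposure at 37 C; 2500 lymphoblastoid cells/well, complete medium. Decrease in ATP = cytotoxicity; AC50 from standard Hill model.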

[10] = Cell Viability - LYMP2-005 (AID 967); note: potency is the fitted concentration of half-maximal effect
Procedure, shortened: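 Human lymphoblastoid LYMP2-005 cells, 2,500 per well in complete medium, rested 5 h at 37C then compound-treated 24 h at 37C. Intracellular ATP read by CellTiter-Glo luminescence after 30 min at room temperature; AC50 from Hill-equation fits of concentration-response data.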

[11] = Cell Viability - LYMP2-009 (AID 968); note: nearly all actives have a fitted effect of over 55% in size; note: potency is the fitted concentration of half-maximal effect
[12] = Cell Viability - LYMP2-011 (AID 969); note: nearly all actives have a fitted effect of over 60% in size; note: potency is the fitted concentration of half-maximal effect
Procedure, shortened: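 Luminescent ATP read-out (CellTiter-Glo, 30 min RT) after 24 hr compound exposure at 37 C in human lymphoblastoid cells, 2500 cells/well. Decreasing ATP indicates cytotoxicity; AC50 from standard Hill fit.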

[13] = Cell Viability - LYMP2-013 (AID 970); note: nearly all actives have a fitted effect of over 55% in size; note: potency is the fitted concentration of half-maximal effect
Procedure, shortened: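 CellTiter-Glo luminescence (cellular ATP) read after 30 min at RT. Cells: human lymphoblastoid line, 2500/well, 24 hr compound exposure at 37 C. Tetraoctylammonium bromide positive control; AC50 via standard Hill fit of qHTS titrations.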

[14] = Cell Viability - LYMP2-015 (AID 971); note: nearly all actives have a fitted effect of over 55% in size; note: potency is the fitted concentration of half-maximal effect
Procedure, shortened: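 qHTS cytotoxicity: 2500 cells/well, 5 hr 37 C, compound 24 hr 37 C, CellTiter-Glo 30 min RT, luminescence. Loss of ATP = toxicity; AC50 via standard Hill fit.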

[15] = Cell Viability - LYMP2-017 (AID 972); note: nearly all actives have a fitted effect of over 55% in size; note: potency is the fitted concentration of half-maximal effect
Procedure, shortened: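 Luminescent ATP read-out (CellTiter-Glo, 30 min RT) reports viable cell number. Cells: human lymphoblastoid line, 2500 per well, 5 hr preincubation, 24 hr compound exposure at 37 C. AC50 is derived from qHTS concentration-response data using the standard Hill model.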

[16] = Cell Viability - LYMP2-019 (AID 973); note: nearly all actives have a fitted effect of over 55% in size; note: potency is the fitted concentration of half-maximal effect
Procedure, shortened: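 qHTS, 1536-well; 2500 cells/well; 5 hr pre-incubation, 24 hr compound exposure, 37 C; CellTiter-Glo added, 30 min RT; luminescence read; AC50 via standard Hill equation.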

[17] = Cell Viability - LYMP2-021 (AID 974); note: potency is the fitted concentration of half-maximal effect
Procedure, shortened: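 ATP luminescence (CellTiter-Glo, 30 min RT) after 24 h compound exposure at 37 C; 2500 human lymphoblastoid cells/well, 5 h settle beforehand. Cytotoxicity = concentration-dependent ATP drop, AC50 by Hill fit.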

[18] = biological target: Pyruvate kinase PKM (Homo sapiens) (UniProt P14618); assay: qHTS Assay for Activators of Human Muscle Pyruvate Kinase (AID 954; active = well fitted curve in the direction sought with a large enough effect, not every such curve was filed as active)
Procedure, shortened: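 ATP production by PKM2 detected via luciferase luminescence after 1 h room-temperature reaction (0.1 nM enzyme, PEP at Km 0.5 mM, ADP 0.1 mM, pH 7.2 imidazole buffer). Inhibition scaled to no-enzyme control; activation referenced to 0.3 nM enzyme wells.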

Measured: Potency

Pyruvate kinase PKM (Homo sapiens), sequence (P14618 whole entry, looked up): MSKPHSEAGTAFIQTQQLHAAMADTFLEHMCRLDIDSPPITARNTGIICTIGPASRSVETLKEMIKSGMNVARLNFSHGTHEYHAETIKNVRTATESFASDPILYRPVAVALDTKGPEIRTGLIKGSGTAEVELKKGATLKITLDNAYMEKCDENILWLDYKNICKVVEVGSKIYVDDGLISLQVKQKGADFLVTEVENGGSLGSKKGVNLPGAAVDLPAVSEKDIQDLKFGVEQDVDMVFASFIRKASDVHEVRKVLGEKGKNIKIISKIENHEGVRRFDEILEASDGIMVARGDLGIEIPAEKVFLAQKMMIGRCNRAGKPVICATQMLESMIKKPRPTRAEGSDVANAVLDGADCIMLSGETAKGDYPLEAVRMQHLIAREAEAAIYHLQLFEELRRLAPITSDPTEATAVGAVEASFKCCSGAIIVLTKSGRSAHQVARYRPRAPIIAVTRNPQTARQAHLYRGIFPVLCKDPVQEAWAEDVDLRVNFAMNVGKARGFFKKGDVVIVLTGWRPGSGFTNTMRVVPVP

CN(C)c1ccc(N=NS(=O)(=O)O)cc1
inactive: [1] | [2] | [3] | [4] | [5] | [6] | [7] | [8] | [9] | [10] | [11] | [12] | [13] | [14] | [15] | [16] | [17]

Nc1ccc(O)c([N+](=O)[O-])c1
inactive: [1] | [2] | [3] | [5] | [6] | [8] | [9] | [10] | [11] | [12] | [13] | [15] | [17]

O=c1cc(-c2ccccc2)oc2ccccc12
inactive: [1] | [2] | [3] | [4] | [5] | [6] | [7] | [8] | [9] | [10] | [11] | [12] | [13] | [14] | [15] | [16] | [17]

CCCOC(=O)c1ccc(O)cc1
inactive: [1] | [2] | [3] | [4] | [5] | [6] | [7] | [8] | [9] | [10] | [11] | [12] | [13] | [14] | [15] | [16] | [17]

O=C(c1cc(O)c(O)c([N+](=O)[O-])c1)c1ccccc1F
inactive: [18]

Nc1ccc(O)c(C(=O)O)c1
inactive: [1] | [2] | [3] | [4] | [5] | [6] | [7] | [8] | [9] | [10] | [11] | [12] | [13] | [14] | [15] | [16] | [17]

COc1cc2c(CCNC(C)=O)c[nH]c2cc1Cl
inactive: [18]

Nc1nc2ccc([N+](=O)[O-])cc2s1
inactive: [1] | [2] | [3] | [4] | [5] | [6] | [7] | [8] | [9] | [11] | [12] | [13] | [14] | [15] | [16] | [17]

Nc1ccc([N+](=O)[O-])cc1O
inactive: [1] | [2] | [3] | [4] | [5] | [6] | [7] | [8] | [9] | [10] | [11] | [12] | [13] | [14] | [15] | [16] | [17]

C#C[C@]1(O)CC[C@H]2[C@@H]3CCc4cc(O)ccc4[C@H]3CC[C@@]21C
inactive: [1] | [2] | [3] | [5] | [6] | [8] | [9] | [11] | [12] | [13] | [14] | [15] | [16] | [17]

N#C/C(=C\c1ccc(O)c(O)c1)C(=O)c1ccc(O)c(O)c1
inactive: [18]

c1ccc2sc(SSc3nc4ccccc4s3)nc2c1
inactive: [1] | [2] | [3] | [4] | [5] | [6] | [7] | [8] | [9] | [10] | [11] | [12] | [13] | [14] | [15] | [16] | [17]

NCCO
inactive: [1] | [2] | [3] | [4] | [5] | [6] | [7] | [8] | [9] | [10] | [11] | [12] | [13] | [14] | [15] | [16] | [17]

COc1cc(/C=C/C(=O)CC(=O)/C=C/c2ccc(O)c(OC)c2)ccc1O
inactive: [1] | [5]
active: [2] 50.1 µM | [6] 50.1 µM | [7] 39.8 µM | [8] 31.6 µM | [9] 31.6 µM | [11] 25.1 µM | [12] 31.6 µM | [13] 50.1 µM | [14] 50.1 µM | [15] 39.8 µM | [16] 39.8 µM | [17] 50.1 µM

N=C1N=C(N)c2cc3ccccc3cc21
active: [2] 39.8 µM | [3] 25.1 µM | [5] 50.1 µM | [6] 50.1 µM | [7] 39.8 µM | [8] 39.8 µM | [9] 39.8 µM | [10] 39.8 µM | [11] 39.8 µM | [12] 39.8 µM | [13] 39.8 µM | [14] 50.1 µM | [15] 39.8 µM | [17] 39.8 µM

CC(=O)SCC[N+](C)(C)C
inactive: [18]

NCCCS(=O)(=O)O
inactive: [18]

Oc1ccccc1O
inactive: [1] | [18] | [3] | [8] | [15] | [16]

O=C1CN(/N=C/c2ccc([N+](=O)[O-])o2)C(=O)N1
inactive: [2] | [3] | [4] | [8] | [10]

CN(C)CCC(c1ccc(Cl)cc1)c1ccccn1 (stereo unspecified)
inactive: [2] | [3] | [4] | [5] | [6] | [7] | [8] | [9] | [10] | [11] | [12] | [13] | [15] | [16] | [17]

CCCCCCCCCCCCCCCCCC(=O)O
inactive: [1] | [2] | [3] | [4] | [5] | [6] | [7] | [8] | [9] | [10] | [11] | [12] | [13] | [14] | [15] | [16] | [17]

CN(C)c1ccc(C(=C2C=CC(=[N+](C)C)C=C2)c2ccccc2)cc1
active: [1] 1 µM | [2] 1.58 µM | [3] 1.58 µM | [4] 1.58 µM | [5] 2 µM | [6] 2 µM | [7] 0.631 µM | [8] 0.501 µM | [9] 0.316 µM | [10] 0.501 µM | [11] 0.398 µM | [12] 0.316 µM | [13] 0.501 µM | [14] 0.316 µM | [15] 0.501 µM | [16] 0.501 µM | [17] 0.398 µM

CN1CCC[C@H]1c1cccnc1
inactive: [1] | [2] | [3] | [4] | [5] | [6] | [7] | [8] | [9] | [10] | [11] | [12] | [13] | [14] | [15] | [16] | [17]

CC1(C)S[C@@H]2[C@H](NC(=O)[C@H](N)c3ccccc3)C(=O)N2[C@H]1C(=O)O
inactive: [1] | [2] | [3] | [4] | [5] | [6] | [7] | [8] | [9] | [10] | [11] | [12] | [13] | [14] | [15] | [16] | [17]

O=C(O)/C=C\C(=O)O
inactive: [1] | [2] | [3] | [4] | [5] | [6] | [7] | [8] | [9] | [10] | [11] | [12] | [13] | [14] | [15] | [16] | [17]

CN(C)C(N)=NCCC[C@H](N)C(=O)O
inactive: [18]

O=C(O)c1cc(O)c(O)c(O)c1
inactive: [2] | [3] | [5] | [6] | [10] | [11] | [12] | [13] | [14] | [15] | [16] | [17]

CC(C)NCC(O)COc1cccc2ccccc12 (stereo unspecified)
inactive: [1] | [2] | [3] | [5] | [6] | [7] | [8] | [9] | [10] | [12] | [13] | [14] | [15] | [16] | [17]

O=c1[nH]c2cc(Cl)c(Cl)cc2[nH]c1=O
inactive: [18]

COc1cc(CNC(=O)CCCC/C=C/C(C)C)ccc1O
inactive: [1] | [2] | [3] | [5] | [6] | [8] | [9] | [10] | [11] | [12] | [13] | [14] | [15] | [16] | [17]

S=c1[nH]c2ccccc2s1
inactive: [1] | [2] | [3] | [4] | [5] | [6] | [7] | [8] | [9] | [10] | [11] | [12] | [13] | [14] | [15] | [16] | [17]

CCCCCCCC/C=C\CCCCCCCC(=O)NCCO
inactive: [18]

c1cnc2c(c1)ccc1cccnc12
active: [7] 7.94 µM
inactive: [3] | [4]
